Results from PMC7862700, “An all-to-all approach to the identification of sequence-specific readers for epigenetic DNA modifications on cytosine”.

How the values were obtained:
Test in all cases: DAPPL (digital affinity profiling via proximity ligation, sequencing); 10 mM Tris-HCl pH 7.5, 50 mM NaCl, 1 mM DTT, 4% glycerol, room temperature, 30 min; GST-TFs on glutathione beads, 16-mer random dsDNA library, 0.1% formaldehyde crosslink after washing; high values mean tight binding
[1] = biological target: T1, FEV (Homo sapiens, UniProt Q99581 1-238); settings: protein: recombinant; tags: N-terminal GST; dsDNA, one strand shown
T1 sequence: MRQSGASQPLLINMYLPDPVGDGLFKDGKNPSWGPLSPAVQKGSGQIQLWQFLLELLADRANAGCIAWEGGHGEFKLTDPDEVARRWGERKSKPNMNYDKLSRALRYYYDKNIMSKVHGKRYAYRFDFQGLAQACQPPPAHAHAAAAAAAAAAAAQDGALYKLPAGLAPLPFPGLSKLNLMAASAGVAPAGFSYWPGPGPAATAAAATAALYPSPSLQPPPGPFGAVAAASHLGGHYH
How it was run: (§1)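 Pools of DNA-barcoded human transcription factors, expressed in yeast as GST fusions on glutathione beads and combined with a tag-only sample, were incubated with 200 nmole of a 16-mer random double-stranded DNA library. Incubation took 30 min at room temperature in Tris/NaCl/DTT/glycerol buffer and was followed by washing, 0.1% formaldehyde crosslinking, proximity ligation (BsaI/T4 ligase, 1 h, 37 °C), PCR amplification and sequencing on an Illumina NextSeq500. Binding signal is the ratio of a hexamer's read frequency for a factor to its frequency for the tag-only sample.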

[2] = biological target: ETV5 (Homo sapiens, UniProt P41161 1-510); settings: protein: recombinant; tags: N-terminal GST; dsDNA, one strand shown
How it was run: as §1

[3] = biological target: HSF1 (Homo sapiens, UniProt Q00613 1-529); settings: protein: recombinant; tags: N-terminal GST; chain copies: 3; dsDNA, one strand shown
How it was run: as §1

[4] = biological target: T2, SPIC (Homo sapiens, UniProt Q8N5J4 1-248); settings: protein: recombinant; tags: N-terminal GST; dsDNA, one strand shown
T2 sequence: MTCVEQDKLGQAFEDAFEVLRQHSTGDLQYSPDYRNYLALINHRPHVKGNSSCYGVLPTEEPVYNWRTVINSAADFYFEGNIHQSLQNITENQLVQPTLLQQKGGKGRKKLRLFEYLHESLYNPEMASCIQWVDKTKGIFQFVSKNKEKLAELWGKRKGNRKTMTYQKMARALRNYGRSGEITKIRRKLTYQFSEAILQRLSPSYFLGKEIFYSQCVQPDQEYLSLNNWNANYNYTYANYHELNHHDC
How it was run: as §1

[5] = biological target: ELF4 (Homo sapiens, UniProt Q99607 1-663); settings: protein: recombinant; tags: N-terminal GST; dsDNA, one strand shown
How it was run: as §1

[6] = biological target: T3, ELK4 (Homo sapiens, UniProt P28324-2 1-405); settings: protein: recombinant; tags: N-terminal GST; dsDNA, one strand shown
T3 sequence: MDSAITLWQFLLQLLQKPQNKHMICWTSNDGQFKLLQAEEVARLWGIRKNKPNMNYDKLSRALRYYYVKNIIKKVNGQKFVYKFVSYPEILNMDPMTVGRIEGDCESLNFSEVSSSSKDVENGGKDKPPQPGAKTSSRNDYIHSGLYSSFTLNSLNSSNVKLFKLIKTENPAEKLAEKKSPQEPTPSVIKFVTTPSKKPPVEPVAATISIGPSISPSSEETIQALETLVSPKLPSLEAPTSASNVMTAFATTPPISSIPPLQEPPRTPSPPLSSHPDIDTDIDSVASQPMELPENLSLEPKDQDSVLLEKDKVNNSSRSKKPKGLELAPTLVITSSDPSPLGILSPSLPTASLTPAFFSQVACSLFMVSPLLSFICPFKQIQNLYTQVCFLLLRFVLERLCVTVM
How it was run: as §1

[7] = biological target: T4, ETV2 (Homo sapiens, UniProt O00321 1-342); settings: protein: recombinant; tags: N-terminal GST; dsDNA, one strand shown
T4 sequence: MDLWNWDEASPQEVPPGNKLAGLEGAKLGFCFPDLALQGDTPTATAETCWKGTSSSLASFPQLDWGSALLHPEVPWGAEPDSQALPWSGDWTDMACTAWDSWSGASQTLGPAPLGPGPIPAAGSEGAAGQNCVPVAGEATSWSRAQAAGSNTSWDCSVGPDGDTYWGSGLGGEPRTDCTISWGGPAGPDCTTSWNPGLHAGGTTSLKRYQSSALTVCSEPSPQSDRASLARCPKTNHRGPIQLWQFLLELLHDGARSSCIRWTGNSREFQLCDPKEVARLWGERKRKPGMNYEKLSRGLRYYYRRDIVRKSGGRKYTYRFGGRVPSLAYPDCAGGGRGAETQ
How it was run: as §1

[8] = biological target: T5, ELF3 (Homo sapiens, UniProt P78545 1-371); settings: protein: recombinant; tags: N-terminal GST; dsDNA, one strand shown
T5 sequence: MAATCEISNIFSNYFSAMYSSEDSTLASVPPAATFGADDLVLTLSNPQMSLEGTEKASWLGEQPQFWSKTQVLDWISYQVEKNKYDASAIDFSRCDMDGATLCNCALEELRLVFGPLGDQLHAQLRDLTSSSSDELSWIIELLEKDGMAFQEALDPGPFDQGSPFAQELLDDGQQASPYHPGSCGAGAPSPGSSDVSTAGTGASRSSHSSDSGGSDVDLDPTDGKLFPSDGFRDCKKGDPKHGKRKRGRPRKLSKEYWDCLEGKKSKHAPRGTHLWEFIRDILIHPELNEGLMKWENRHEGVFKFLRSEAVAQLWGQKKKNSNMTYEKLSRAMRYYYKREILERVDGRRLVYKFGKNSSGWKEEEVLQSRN
How it was run: as §1

[9] = biological target: CRX (Homo sapiens, UniProt O43186 1-299); settings: protein: recombinant; tags: N-terminal GST; dsDNA, one strand shown
How it was run: as §1

[10] = biological target: ETV1 (Homo sapiens, UniProt P50549 1-477); settings: protein: recombinant; tags: N-terminal GST; dsDNA, one strand shown
How it was run: as §1

ELF4, sequence (Q99607 whole entry): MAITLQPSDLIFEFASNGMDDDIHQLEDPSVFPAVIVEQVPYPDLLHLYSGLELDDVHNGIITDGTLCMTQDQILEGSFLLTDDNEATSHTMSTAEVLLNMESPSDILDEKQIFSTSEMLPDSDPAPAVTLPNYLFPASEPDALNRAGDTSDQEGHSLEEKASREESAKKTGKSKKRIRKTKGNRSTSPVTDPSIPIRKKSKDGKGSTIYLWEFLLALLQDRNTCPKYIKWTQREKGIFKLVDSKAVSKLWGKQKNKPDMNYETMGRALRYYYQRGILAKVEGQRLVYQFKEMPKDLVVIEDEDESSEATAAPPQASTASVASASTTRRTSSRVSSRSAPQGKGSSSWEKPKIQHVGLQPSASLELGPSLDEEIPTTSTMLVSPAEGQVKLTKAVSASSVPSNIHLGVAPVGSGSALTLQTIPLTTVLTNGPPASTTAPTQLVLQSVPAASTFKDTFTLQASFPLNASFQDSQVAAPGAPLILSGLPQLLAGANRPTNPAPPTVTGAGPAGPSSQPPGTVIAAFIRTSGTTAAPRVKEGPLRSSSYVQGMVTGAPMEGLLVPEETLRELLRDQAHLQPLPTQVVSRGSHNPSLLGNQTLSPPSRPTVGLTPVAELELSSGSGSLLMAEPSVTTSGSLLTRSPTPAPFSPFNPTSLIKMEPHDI
ETV5, sequence (P41161 whole entry): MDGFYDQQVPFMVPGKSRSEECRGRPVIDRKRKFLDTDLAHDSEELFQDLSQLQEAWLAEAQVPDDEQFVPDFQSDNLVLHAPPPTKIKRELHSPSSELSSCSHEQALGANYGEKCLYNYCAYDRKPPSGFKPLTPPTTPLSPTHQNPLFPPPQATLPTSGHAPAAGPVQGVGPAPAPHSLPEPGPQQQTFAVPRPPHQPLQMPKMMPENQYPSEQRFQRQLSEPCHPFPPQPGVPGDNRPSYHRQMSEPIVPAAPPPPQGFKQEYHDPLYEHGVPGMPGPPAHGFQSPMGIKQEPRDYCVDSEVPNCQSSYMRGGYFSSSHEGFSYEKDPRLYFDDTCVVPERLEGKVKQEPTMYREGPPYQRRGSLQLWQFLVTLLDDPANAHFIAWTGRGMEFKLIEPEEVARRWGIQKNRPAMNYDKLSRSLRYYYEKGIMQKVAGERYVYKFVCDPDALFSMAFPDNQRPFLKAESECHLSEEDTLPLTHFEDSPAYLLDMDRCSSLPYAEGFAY
HSF1, sequence (Q00613 whole entry): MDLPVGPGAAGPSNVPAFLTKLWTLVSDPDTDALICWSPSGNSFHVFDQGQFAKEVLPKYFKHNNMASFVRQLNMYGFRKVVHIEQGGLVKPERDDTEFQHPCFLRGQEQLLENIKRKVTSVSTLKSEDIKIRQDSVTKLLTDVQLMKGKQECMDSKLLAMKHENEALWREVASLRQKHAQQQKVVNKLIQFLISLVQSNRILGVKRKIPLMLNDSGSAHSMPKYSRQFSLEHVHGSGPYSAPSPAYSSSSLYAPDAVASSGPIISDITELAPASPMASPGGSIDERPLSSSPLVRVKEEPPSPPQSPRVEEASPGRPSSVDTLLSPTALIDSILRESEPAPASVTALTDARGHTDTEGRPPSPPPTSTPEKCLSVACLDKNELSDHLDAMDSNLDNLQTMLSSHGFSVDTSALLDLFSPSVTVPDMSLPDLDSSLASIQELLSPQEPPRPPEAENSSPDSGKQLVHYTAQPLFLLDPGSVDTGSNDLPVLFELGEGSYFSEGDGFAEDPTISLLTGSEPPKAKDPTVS
CRX, sequence (O43186 whole entry): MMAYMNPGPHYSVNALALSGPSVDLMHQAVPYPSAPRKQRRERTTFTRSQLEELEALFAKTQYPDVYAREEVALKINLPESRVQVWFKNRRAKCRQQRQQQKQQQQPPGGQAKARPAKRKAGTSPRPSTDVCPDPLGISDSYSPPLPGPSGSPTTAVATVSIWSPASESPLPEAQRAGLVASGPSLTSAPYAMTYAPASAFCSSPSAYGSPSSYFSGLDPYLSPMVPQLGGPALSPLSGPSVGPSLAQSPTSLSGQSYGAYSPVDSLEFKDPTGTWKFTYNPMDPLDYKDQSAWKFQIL
ETV1, sequence (P50549 whole entry): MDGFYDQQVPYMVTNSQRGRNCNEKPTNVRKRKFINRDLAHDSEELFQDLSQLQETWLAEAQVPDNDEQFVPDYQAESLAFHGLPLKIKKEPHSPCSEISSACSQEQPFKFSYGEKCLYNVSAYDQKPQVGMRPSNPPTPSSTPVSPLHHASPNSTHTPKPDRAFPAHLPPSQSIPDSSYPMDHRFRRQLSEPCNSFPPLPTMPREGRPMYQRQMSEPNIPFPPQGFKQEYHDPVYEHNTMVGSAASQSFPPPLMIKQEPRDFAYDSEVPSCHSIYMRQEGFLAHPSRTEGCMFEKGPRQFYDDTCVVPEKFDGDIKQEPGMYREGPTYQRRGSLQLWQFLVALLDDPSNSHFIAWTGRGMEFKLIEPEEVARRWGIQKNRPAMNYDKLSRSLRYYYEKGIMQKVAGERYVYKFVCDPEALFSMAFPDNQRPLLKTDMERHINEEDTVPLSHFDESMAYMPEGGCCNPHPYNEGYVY

CCGATT
binding signal [1]: 1.37 fold enrichment (6-mer frequency, TF over GST control) | binding signal [2]: 1.34 fold enrichment (6-mer frequency, TF over GST control) | binding signal [3]: 1.94 fold enrichment (6-mer frequency, TF over GST control) | binding signal [4]: 1.18 fold enrichment (6-mer frequency, TF over GST control) | binding signal [5]: 1.41 fold enrichment (6-mer frequency, TF over GST control) | binding signal [6]: 1.37 fold enrichment (6-mer frequency, TF over GST control) | binding signal [7]: 1.27 fold enrichment (6-mer frequency, TF over GST control) | binding signal [8]: 1.17 fold enrichment (6-mer frequency, TF over GST control) | binding signal [9]: 2.69 fold enrichment (6-mer frequency, TF over GST control) | binding signal [10]: 1.35 fold enrichment (6-mer frequency, TF over GST control)
